Our source for the composite z-score values is PubChem BioAssay.

Sequence of Neurogenic locus notch homolog protein 2 (Homo sapiens) (Q04721 whole entry, looked up): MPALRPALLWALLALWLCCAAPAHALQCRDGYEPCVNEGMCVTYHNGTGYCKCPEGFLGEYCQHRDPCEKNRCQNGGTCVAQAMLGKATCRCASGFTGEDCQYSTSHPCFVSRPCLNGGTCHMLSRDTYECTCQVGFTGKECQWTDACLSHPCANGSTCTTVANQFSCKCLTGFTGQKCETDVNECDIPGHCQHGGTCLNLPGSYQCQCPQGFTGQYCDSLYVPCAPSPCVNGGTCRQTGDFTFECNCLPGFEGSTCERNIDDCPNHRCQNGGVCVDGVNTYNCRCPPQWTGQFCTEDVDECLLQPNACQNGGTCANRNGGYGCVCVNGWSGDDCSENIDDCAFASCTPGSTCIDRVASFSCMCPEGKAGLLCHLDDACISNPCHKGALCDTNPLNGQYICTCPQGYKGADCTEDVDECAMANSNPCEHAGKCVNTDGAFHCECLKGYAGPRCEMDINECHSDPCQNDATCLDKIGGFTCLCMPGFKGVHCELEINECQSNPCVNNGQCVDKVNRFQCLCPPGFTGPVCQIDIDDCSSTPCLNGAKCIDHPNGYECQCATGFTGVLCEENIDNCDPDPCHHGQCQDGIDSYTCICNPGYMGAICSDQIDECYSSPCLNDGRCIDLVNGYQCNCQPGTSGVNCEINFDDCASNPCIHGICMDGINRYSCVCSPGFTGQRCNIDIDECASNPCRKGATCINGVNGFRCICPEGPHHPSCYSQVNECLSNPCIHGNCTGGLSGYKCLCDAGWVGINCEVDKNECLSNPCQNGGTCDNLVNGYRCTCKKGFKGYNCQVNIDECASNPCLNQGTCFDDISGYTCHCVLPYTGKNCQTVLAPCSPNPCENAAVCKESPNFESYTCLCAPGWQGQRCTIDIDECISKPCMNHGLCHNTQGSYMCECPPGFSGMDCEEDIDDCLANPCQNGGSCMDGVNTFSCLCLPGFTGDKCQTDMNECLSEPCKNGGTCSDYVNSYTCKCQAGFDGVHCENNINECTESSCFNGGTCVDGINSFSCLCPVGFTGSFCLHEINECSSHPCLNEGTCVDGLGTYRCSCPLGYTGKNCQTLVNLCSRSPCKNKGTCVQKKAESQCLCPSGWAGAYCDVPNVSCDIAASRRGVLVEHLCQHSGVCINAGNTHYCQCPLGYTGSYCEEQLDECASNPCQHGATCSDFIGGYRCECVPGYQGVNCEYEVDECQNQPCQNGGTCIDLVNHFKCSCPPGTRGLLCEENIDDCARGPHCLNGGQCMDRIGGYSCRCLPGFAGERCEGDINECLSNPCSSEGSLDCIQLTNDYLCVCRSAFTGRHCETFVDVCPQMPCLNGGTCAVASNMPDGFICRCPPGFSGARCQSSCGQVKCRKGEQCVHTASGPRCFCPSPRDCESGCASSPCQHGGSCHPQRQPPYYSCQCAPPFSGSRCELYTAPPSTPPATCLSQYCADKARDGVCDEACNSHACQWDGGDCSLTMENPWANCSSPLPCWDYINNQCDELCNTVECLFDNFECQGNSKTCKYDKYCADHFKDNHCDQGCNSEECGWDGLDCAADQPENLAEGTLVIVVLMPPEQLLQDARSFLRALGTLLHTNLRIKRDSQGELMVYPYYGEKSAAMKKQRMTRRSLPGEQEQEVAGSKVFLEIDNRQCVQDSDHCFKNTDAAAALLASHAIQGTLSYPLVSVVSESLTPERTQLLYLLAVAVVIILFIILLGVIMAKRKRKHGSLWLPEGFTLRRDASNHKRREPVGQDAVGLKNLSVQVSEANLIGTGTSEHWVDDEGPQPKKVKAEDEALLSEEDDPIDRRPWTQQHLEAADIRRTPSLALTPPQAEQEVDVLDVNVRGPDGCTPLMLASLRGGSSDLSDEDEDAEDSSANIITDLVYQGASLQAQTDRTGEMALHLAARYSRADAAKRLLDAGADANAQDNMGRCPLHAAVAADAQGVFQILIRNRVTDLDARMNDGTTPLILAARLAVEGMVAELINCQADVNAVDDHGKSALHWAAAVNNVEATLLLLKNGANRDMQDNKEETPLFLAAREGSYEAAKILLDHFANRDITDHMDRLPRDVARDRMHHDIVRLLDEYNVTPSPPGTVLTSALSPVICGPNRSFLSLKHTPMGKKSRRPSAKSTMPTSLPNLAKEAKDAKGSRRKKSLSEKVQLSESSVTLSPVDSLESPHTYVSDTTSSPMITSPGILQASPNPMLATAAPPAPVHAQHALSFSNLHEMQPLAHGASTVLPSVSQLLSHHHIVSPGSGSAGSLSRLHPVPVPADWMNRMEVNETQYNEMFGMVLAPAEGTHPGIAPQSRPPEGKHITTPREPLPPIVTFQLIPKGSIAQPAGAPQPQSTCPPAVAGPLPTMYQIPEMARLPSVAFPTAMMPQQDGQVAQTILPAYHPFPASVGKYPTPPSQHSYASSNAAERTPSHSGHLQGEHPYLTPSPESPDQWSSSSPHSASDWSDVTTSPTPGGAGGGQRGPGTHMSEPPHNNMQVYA

This assay addresses Neurogenic locus notch homolog protein 2 (Homo sapiens) (UniProt Q04721). Description: small molecules binding Notch2 protein – biochemical, small-molecule microarray, 635 nm fluorescence, stem cell growth factors, primary screen (AID 1073). As to conditions: higher = more signal.
The compound `CC(C)c1ccc(NN2C(C(O)C3CCCCC3)C=CC3C(=O)N(c4ccccc4)C(=O)C32)cc1` (stereo not given) yielded a composite z-score of 1.6.

Take `COc1ccc(C(=O)Nc2ccc(CN3C(=O)[C@]4(O[C@H](CC(=O)N(CCO)Cc5ccccc5)[C@@H]([Si](C)(C)c5ccc(OC)cc5)[C@@H]4C)c4ccccc43)cc2)cc1`: the composite z-score stood at 0.271.

`CCOC(=O)C=C1C[C@@H](c2cccc([N+](=O)[O-])c2)O[C@@H](c2cccc([N+](=O)[O-])c2)O1` showed a composite z-score of 1.59. To `CC[C@@H]1C=C(C(=O)O)[C@H](c2cccc(Cl)c2)N1S(=O)(=O)c1ccc(C)cc1` belongs 1.36; to `C=CCOC(=O)[C@H]1[C@@H]2C(=O)O[C@@H](c3ccccc3)[C@@H](c3ccccc3)N2[C@@H](c2ccc(OCCOC(=O)[C@@H]3C[C@@H]4C(=O)N[C@@H](Cc5ccccc5)C(=O)N4[C@@H]3c3ccc(O)cc3)cc2)[C@]12C(=O)Nc1ccc(I)cc12`, 0.437; to `COC(=O)C1=CC(c2ccc(CO)cc2)=CC(C2CC2)N(Cc2cc3c(cc2Br)OCO3)C=C1C(=O)OC` (stereo not given), 1.66.

In turn, `O=C1O[C@H](c2ccccc2)[C@H](c2ccccc2)N2[C@H]1[C@@H](C(=O)O)[C@]1(C(=O)Nc3ccc(C#CC4(O)CCCCCC4)cc31)[C@H]2c1ccccc1OCCO` showed a composite z-score of 1.11.

Compound `CCCCCCc1nc(-c2ccc(OC)nc2)c(C)c2c1[Si](C(C)C)(C(C)C)OC2` yielded a composite z-score of 0.0716. To `[N-]=[N+]=NCc1ccccc1[C@H]1OC(c2ccc(OCCCO)cc2)=N[C@@]1(Cc1ccccc1N=[N+]=[N-])C(=O)N1CCOCC1` belongs 1.55; to `C=CCOC(=O)[C@H]1[C@@H]2C(=O)O[C@@H](c3ccccc3)[C@@H](c3ccccc3)N2[C@@H](c2ccc(OCCOC(=O)[C@H]3C[C@H]4C(=O)NCC(=O)N4[C@H]3c3cccc(OCCO)c3)cc2)[C@]12C(=O)Nc1ccc(I)cc12`, 0.81.
